# Test results published in ChEMBL document CHEMBL3988442, “University of Dundee, Small-Polar-MMV Screening Library” (2021).
# For some assays here: Potency and affinity values are given separately.
# Key:
# Design in all cases: scale not given: direction of the effect not stated beside the values
# [1] = target: Protein translocase subunit SecA (Escherichia coli (strain K12)) (UniProt P10408); experiment: Assay to Identify E. coli SecA ATPase Inhibitors; assay type: functional; settings: 30 µM
# [2] = target: T1, Ubiquitin-activating enzyme e1, putative (Leishmania donovani (strain BPK282A1)) (UniProt E9BSI1); experiment: Leishmania donovani Ubiquitin Activating Enzyme (LdE1); assay type: functional; settings: 30 µM
# T1 sequence (whole entry): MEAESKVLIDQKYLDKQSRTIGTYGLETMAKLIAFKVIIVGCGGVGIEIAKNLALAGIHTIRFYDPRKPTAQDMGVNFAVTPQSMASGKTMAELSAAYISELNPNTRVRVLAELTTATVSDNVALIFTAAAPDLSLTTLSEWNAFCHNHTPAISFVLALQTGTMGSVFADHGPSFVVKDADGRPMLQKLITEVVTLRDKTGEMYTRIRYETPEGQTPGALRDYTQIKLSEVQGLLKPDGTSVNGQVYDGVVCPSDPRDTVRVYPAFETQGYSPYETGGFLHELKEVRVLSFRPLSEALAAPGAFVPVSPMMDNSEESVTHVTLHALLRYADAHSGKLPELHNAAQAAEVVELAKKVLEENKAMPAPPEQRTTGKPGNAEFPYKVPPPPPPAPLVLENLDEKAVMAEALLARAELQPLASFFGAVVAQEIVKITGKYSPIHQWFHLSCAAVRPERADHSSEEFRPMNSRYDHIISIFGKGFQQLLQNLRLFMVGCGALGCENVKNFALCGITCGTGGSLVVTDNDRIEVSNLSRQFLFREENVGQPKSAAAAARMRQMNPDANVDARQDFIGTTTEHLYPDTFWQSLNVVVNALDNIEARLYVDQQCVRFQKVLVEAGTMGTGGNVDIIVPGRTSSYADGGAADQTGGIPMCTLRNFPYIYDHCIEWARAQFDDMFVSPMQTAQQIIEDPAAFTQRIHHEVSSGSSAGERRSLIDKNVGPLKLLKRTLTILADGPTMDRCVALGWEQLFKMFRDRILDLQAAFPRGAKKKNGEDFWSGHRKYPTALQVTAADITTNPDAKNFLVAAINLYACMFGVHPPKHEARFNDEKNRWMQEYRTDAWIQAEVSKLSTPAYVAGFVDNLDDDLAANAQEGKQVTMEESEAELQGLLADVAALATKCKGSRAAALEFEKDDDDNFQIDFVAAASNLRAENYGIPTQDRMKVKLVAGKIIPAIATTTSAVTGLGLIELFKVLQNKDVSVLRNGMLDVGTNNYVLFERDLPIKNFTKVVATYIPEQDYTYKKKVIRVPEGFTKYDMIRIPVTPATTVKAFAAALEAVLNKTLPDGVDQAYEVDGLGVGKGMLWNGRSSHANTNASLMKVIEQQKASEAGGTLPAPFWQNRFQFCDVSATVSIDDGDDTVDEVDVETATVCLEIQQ
# [3] = target: AMP-activated protein kinase, AMPK (Homo sapiens) (UniProt P54646+O43741+P54619+Q9UGJ0+Q9Y478+Q13131+Q9UGI9); experiment: AMP-dependent Kinase enzyme assay. An in vitro enzyme assay that detects ADP turnover that is directly proportional to AMPK activity. This uses naive AMPK that is activated during the assay with MK-8722; assay type: functional; settings: 30 µM
# [4] = target: Sialic acid-binding Ig-like lectin 9 (Homo sapiens) (UniProt Q9Y336); experiment: Hs-Siglec9 ALPHAscreen SOP 20170721; settings: 10 µM
# Trypanosoma cruzi = experiment: Trypanosoma cruzi phosphomannomutase and mannose-1-phosphate guanylyltransferase assay; assay type: functional; settings: 10 µM
# [5] = target: T2, Arginase-2, mitochondrial (Homo sapiens) (UniProt P78540); experiment: in vitro enzyme assay to detect the production of urea directly proportional to the activity of Arginase II; assay type: functional; settings: 33.3 µM; note: in the data most compounds retested in dose-response had high values
# T2 sequence (whole entry): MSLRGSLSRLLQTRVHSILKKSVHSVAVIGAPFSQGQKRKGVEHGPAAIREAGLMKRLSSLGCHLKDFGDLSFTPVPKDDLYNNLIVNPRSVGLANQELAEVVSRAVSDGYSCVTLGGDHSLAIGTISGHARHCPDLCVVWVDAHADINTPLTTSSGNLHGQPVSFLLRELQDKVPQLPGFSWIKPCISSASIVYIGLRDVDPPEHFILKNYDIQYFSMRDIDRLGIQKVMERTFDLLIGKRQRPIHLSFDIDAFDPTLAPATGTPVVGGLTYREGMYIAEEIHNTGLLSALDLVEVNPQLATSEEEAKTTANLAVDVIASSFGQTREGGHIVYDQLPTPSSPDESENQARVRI
# [6] = target: T3, Proteasome subunit beta (Trypanosoma cruzi) (UniProt O96673); experiment: Trypanosoma cruzi proteasome chymotrypsin-like activity (TcProtChymo) assay.; note: in the data most compounds retested in dose-response had high values; assay type: functional; settings: 9.37 µM
# T3 sequence (whole entry): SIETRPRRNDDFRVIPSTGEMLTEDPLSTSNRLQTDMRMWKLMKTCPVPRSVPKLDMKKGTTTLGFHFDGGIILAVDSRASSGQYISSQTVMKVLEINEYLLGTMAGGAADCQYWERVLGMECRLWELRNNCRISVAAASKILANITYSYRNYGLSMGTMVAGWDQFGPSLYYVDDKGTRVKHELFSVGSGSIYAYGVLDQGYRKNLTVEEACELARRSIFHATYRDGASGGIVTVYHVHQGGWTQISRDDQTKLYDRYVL
# Homo sapiens = organism: Homo sapiens; experiment: To identify inhibition of the IFN signalling (Jak-Stat) pathway via expression of an eGFP reporter gene under the control of an IFN-stimulated response element (ISRE) containing MxA promoter.; assay type: functional; settings: 30 µM
# [7] = target: T4, Tyrosyl-tRNA synthetase, putative (Trypanosoma cruzi (strain CL Brener)) (UniProt Q4DSP6); experiment: Trypanosoma cruzi tyrosyl tRNA synthetase (TcYRS) _High Tyrosine SOP; assay type: functional; settings: 30 µM; note: in the data most compounds retested in dose-response had high values
# T4 sequence (whole entry): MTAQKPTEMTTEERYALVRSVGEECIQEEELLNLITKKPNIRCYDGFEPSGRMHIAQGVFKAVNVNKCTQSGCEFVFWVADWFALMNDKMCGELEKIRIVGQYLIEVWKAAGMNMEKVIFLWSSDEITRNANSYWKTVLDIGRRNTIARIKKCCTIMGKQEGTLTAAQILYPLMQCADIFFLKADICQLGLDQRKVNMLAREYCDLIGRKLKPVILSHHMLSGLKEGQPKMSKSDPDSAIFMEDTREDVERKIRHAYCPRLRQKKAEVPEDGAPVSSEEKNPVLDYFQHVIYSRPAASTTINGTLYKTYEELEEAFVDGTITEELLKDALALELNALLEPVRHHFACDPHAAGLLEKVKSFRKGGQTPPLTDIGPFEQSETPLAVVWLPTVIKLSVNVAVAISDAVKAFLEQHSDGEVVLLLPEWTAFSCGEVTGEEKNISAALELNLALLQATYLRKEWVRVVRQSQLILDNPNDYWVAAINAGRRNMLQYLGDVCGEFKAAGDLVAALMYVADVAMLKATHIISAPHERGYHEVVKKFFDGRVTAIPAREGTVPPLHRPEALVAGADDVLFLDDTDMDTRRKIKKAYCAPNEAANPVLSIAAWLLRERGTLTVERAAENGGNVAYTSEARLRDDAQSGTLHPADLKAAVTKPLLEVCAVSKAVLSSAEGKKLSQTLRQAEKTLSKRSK
# [8] = target: T4, Tyrosyl-tRNA synthetase, putative (Trypanosoma cruzi (strain CL Brener)); experiment: Trypanosoma cruzi tyrosyl tRNA synthetase (TcYRS) SOP; assay type: functional; settings: 30 µM
# [9] = target: Chromo domain-containing protein 1 (Saccharomyces cerevisiae (strain ATCC 204508 / S288c) (Baker's yeast)) (UniProt P32657); experiment: ScCHD-1 Enzyme Inhibition Assay; assay type: functional; settings: 30 µM; note: in the data most compounds retested in dose-response had high values
# Chain of Chromo domain-containing protein 1 (Saccharomyces cerevisiae (strain ATCC 204508 / S288c) (Baker's yeast)) (P32657 whole entry, the tested form may be a part): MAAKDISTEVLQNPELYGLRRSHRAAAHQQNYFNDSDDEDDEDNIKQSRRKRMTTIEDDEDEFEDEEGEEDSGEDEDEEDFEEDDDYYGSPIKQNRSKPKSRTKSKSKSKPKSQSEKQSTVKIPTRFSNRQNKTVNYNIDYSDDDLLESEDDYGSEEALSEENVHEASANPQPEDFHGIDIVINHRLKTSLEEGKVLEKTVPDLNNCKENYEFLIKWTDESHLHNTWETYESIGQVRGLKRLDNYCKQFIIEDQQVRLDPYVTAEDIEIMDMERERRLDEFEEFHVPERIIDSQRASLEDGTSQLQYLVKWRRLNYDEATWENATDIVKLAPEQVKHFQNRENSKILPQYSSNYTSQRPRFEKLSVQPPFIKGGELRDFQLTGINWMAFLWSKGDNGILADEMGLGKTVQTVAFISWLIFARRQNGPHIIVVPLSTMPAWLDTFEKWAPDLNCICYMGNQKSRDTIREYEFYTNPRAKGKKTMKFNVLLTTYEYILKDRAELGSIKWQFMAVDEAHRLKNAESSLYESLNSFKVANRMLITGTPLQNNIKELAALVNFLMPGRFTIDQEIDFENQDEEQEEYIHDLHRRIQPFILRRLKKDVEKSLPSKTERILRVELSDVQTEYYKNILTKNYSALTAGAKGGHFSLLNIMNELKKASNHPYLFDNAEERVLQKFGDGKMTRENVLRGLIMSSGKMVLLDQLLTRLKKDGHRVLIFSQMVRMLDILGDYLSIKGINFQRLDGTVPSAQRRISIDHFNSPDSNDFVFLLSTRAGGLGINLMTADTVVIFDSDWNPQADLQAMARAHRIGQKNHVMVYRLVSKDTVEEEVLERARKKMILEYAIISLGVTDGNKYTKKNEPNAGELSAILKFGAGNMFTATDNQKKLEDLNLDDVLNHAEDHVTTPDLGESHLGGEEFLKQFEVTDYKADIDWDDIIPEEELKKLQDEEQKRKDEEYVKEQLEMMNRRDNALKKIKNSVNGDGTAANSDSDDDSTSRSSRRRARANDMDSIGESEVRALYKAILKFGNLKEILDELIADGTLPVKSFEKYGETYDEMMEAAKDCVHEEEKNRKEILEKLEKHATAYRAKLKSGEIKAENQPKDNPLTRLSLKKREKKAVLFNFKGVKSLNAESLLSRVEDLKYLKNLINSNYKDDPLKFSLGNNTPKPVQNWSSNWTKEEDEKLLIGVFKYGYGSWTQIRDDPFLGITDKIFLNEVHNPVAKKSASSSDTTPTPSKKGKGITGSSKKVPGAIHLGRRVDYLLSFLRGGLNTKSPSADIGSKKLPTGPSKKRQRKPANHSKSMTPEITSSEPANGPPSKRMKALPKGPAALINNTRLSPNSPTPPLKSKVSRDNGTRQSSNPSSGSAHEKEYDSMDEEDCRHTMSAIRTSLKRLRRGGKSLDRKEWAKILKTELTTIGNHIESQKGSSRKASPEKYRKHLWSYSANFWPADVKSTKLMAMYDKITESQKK
# Chain of Protein translocase subunit SecA (Escherichia coli (strain K12)) (P10408 whole entry): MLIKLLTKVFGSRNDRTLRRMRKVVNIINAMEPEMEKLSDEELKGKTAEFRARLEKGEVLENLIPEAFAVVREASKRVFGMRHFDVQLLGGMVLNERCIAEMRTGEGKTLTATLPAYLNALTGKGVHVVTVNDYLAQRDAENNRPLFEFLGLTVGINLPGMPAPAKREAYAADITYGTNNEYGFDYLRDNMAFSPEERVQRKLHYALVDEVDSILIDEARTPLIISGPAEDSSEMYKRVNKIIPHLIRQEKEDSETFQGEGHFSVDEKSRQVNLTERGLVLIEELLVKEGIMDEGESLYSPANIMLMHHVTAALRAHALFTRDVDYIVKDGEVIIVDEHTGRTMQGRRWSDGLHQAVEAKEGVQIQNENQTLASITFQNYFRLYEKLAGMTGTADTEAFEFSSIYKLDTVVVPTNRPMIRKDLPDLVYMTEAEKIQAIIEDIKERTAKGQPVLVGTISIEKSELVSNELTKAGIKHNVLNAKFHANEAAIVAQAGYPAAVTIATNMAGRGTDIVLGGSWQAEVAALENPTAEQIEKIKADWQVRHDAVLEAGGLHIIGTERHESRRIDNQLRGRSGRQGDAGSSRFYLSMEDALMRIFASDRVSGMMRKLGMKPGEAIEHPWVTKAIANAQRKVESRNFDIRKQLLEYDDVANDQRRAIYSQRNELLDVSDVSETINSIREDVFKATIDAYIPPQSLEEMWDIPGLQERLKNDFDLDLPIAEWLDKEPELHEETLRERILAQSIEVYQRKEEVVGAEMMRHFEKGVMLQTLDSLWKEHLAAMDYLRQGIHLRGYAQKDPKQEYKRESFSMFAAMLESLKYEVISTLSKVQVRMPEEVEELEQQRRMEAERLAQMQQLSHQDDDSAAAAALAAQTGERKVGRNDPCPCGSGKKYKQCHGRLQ
# Chain of Sialic acid-binding Ig-like lectin 9 (Homo sapiens) (Q9Y336 whole entry): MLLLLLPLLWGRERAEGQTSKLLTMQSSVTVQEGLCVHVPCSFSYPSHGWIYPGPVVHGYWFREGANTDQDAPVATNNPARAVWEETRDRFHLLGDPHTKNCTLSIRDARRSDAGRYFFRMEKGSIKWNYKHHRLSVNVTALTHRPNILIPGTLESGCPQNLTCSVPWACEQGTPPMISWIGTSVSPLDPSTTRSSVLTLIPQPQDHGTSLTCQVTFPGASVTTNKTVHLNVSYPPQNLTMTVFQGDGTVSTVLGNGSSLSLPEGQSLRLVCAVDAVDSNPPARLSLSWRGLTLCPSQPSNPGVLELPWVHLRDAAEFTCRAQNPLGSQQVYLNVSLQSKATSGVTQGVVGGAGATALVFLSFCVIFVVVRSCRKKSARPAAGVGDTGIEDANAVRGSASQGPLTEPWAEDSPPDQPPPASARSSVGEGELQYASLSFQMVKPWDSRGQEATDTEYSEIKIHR
Structure (SMILES),Percent Effect [1],Percent Effect [2],Percent Effect [3],Percent Effect [4],Percent Effect (Trypanosoma cruzi),Percent Effect [5],Percent Effect [6],Percent Effect (Homo sapiens),Percent Effect [7],Percent Effect [8],Percent Effect [9]
CC(=O)N(Cc1noc(C2CC2)n1)C1CCN(Cc2cccnc2)C1 (stereo unspecified),-2.68%,13.5%,-6.59%,0.785%,-1.76%,-0.185%,2.51%,12.5%,4.95%,18.3%,-7.09%
COc1ccc(CN(C)CC2CCCN2c2cccnn2)cc1F (stereo unspecified),1.17%,15.6%,13.3%,-7.91%,-2.25%,-7.79%,13.8%,18.7%,7.62%,18.8%,-22.1%
CC(=O)NCC1CCN(C(=O)c2csc(-c3ccc(C)cc3C)n2)CC1,-3.29%,13.5%,1.21%,1.58%,1.58%,0.554%,4.49%,35.7%,7.92%,23.2%,0.867%
O=C(Cn1cccnc1=O)NC(Cc1ccsc1)c1ccccn1 (stereo unspecified),-10%,14.9%,0.845%,8.55%,1.98%,0.232%,5.3%,2.88%,5.38%,9.09%,-19.6%
CCc1csc(CCNC(=O)C2CC(=O)N(C(C)C)C2)n1 (stereo unspecified),-2.98%,15.6%,-6.03%,4.97%,0.0983%,-11%,8.65%,8.23%,6.45%,13.6%,-1.5%
Cc1cc(C(=O)N2Cc3ccccc3OC3(CCOCC3)C2)nc(N)n1,-5.65%,17.6%,1.22%,-2.77%,0%,-4.87%,22.9%,0.0795%,2.15%,14.3%,-24%
CC(O)CN1CCN(C(=O)c2cc3ccccc3[nH]c2=O)CC1 (stereo unspecified),-2.78%,2.63%,-2.27%,10.3%,-3.8%,-4.73%,13.1%,-25.9%,1.06%,-5.2%,-3.52%
N#Cc1cnn(-c2ccc(C(=O)Nc3ccccn3)cc2)c1N,-1.12%,17.7%,3.05%,-10.6%,7.65%,-6.46%,19.7%,8.19%,13.3%,29.1%,-3.72%
O=C(NCCN1CCC(c2cccs2)CC1)c1ccccc1C(F)(F)F,-3.22%,8.22%,0.699%,8.89%,5.09%,17.7%,17.2%,3.57%,5.38%,12.5%,-4.65%
Cc1csc(CNC(=O)N(C)Cc2cnn(C)c2)n1,-2.05%,21.6%,-6.61%,2.62%,4.18%,-4.25%,16.5%,12.9%,5.94%,23.2%,-4.86%
CN(c1ccc(C(C)(C)C)cc1)S(=O)(=O)c1cc(C(=O)O)cs1,-2.58%,-2.7%,-8.07%,8.29%,-3.11%,2.4%,-1.08%,-8.15%,-1.48%,1.24%,1.18%
O=C(Cc1ccccn1)N1CCN(CC2CC2)c2ncccc2C1,-4.53%,10.7%,3.91%,0.314%,0.591%,-0.699%,4.85%,9.79%,6.38%,16.7%,-7.07%
Cc1ccccc1C(=O)NCc1ccc(N2CCNC(=O)C2)c(F)c1,-3.15%,8.11%,-2.71%,4.68%,0.579%,-2.86%,8.97%,-16.3%,4.76%,12.2%,-2.41%
CCCNC(=O)c1sc(Nc2ccc(Cl)cn2)nc1C,-0.647%,17.3%,-1.88%,-4.2%,4.13%,-0.88%,13.5%,-1.08%,7.41%,7.69%,-6.09%
COCc1nc(C(=O)N2CCCC2c2noc(C(C)C)n2)cs1 (stereo unspecified),-3.95%,1.27%,8.09%,-0.11%,-1.74%,3.66%,-0.343%,3.65%,3.12%,5.06%,11.7%
CN(C)C(=O)NC1COC2(CCN(Cc3ccccc3)CC2)C1 (stereo unspecified),-6.16%,0%,7.68%,-1.66%,-3.94%,1.17%,6.26%,21.5%,-3.19%,-6.41%,-1.6%
